High-throughput results from PubChem.
Sampled rows, rich in hits. Any-hit rate of the full collection: about 9%.
HPGD inh – HPGD (human) dehydrogenase inhibition; P15428; purified HPGD, NADH fluorescence kinetic, PGE2 substrate; Potency, µM, without a hit: at the highest dose activity change, negative = inhibition, actives largely listed as inhibitors; 4.3% of 150,000 active; note: potency is the fitted concentration of half-maximal effect
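NADH formation kinetics: reaction with 30 uM PGE2 and 1 mM NAD+ (final), 20 nM enzyme, Tris-HCl pH 8 with Tween 20, after 15 min compound preincubation at room temperature. Fluorescence change, last versus first of five reads.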
ALDH1A1 block – blocks purified human ALDH1A1 activity; Potency, µM (series often up to 75.3 µM), inactives show top-dose activity, negative = inhibition, actives largely listed as inhibitors; Purified ALDH1A1, NADH fluorescence, propionaldehyde substrate; AID 1030; 7.3% of 220,000 active;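 note: potency is the fitted concentration of half-maximal effect; plate controls were no enzyme wells and a reference inhibitor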
Target sequence (P00352 whole entry, looked up): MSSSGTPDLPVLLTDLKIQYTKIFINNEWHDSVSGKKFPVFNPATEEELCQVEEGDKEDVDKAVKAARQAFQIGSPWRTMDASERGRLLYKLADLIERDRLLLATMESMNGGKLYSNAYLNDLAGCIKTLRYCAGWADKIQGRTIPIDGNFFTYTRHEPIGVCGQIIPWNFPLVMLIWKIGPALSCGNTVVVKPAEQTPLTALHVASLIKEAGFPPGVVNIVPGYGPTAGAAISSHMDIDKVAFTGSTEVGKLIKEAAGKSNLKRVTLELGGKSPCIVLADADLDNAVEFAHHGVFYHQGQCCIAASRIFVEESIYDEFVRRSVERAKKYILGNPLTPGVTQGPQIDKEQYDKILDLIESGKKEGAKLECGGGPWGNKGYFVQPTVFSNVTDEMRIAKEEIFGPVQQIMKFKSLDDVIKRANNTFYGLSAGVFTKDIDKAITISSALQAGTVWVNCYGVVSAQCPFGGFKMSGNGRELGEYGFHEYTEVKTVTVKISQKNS
IMPase cell inh – membrane-permeable compound that blocks inositol monophosphatase; 120,000 tested, under 10 active; AID 901; CHO-M1 cells, IP1 accumulation, HTRF TR-FRET ratio; inhibition (IP1 accumulation), % at 46.1 µM; active = well fitted curve in the direction sought with a large enough effect in the signal ratio, not every such curve was filed as active; inconclusive = small, poorly fitted or top-dose-only effect, or a change in a side signal; inactive = no such curve, though single readings can be large or run the other way; the % refers to the signal ratio;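 note: cells stimulated with carbachol in lithium chloride buffer; plate controls were DMSO basal wells for no effect and reference inhibitor wells for full effect; higher means more IMPase inhibition seen as more IP1 and lower FRET ratio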
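CHO-M1 cells (CHO stably expressing M1 receptor), compound up to 46 uM final, stimulated with carbachol (50 uM as added) in buffer with 50mM LiCl, pH 7.4, 30 min at 37C. Cytosolic IP1 read by TR-FRET; AC50 from Hill fits.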
Active calls of the source: *; ? = inconclusive; · = no result shown; [ ] = dose if it differs, or a comment. Unless noted, calls come from the whole dose curve; as a rule, active = well fitted inhibition curve with a large enough effect (not every such curve was filed as active); inconclusive = small, poorly fitted or top-dose-only effect, or another doubt; inactive = no such curve, though single readings can be large or run the other way. Unless noted, % is set by controls: 0 for no effect and ±100 for the full control effect.

SMILES	HPGD inh	ALDH1A1 block	IMPase cell inh
O=C(Nc1ccc(O)c2c(=O)cc(-c3ccccc3Cl)oc12)c1ccc(Br)cc1	1.1µM*	-6%	·
COc1cccc(NC(=O)C2CC(=O)N=C(N)S2)c1 (stereo not given)	-7%	11%	3
C=CCN1CCc2c(cc(O)c(O)c2Br)[C@H](c2ccccc2)C1	·	·	9
CCC(C)C(NC(=O)c1ccc(Cl)cc1)C(=O)Nc1cccnc1 (stereo not given)	·	0%	·
CCOc1cc(/C=N/N2C(=O)NC3(CCCCC3)C2=O)cc(Br)c1O	·	15µM*	·
COc1ccc(-c2[nH]ncc2CN(C)Cc2ccccn2)c(OC)c1	·	0%	·
COc1ccc(-c2nnc(SCC(=O)NC(=O)NCc3ccco3)o2)cc1	20µM*	22µM*	2
COc1ccc(C2NC(=O)NC3=C2CCc2ccccc23)cc1 (stereo not given)	?	?	7
O=Cc1sc(Nc2ccccc2)nc1Cl	·	-7%	·
CN1CCN(NC(=O)c2cccc3ccccc23)CC1	-3%	13%	·
Nc1ncnc2c1ncn2CCCCC(=O)O	-5%	-2%[13.5 µM]	·
COc1ccc(C(=O)n2cc(C(=O)c3cc(C)ccc3O)cn2)cc1	-12%	0.4µM*	·
O=C(CCN1CCc2ccccc2CC1)c1ccc2c(c1)OCCO2	-21%	0.11µM*	0
Cc1ccc(S(=O)(=O)N=Nc2c(O)[nH]c3ccccc23)cc1C	-10%	?	-5
O=C(COc1ccc(Cl)cc1Cl)NCc1ccco1	?	0%	0
CCOC(=O)CCC(=O)NCc1ccc2c(c1)cc(C)n2C	?	-7%	2
O=C1c2ccncc2C(=O)N1Cc1cccc(Cl)c1	18µM*	1%	2
CCOC(=O)c1cnc(SC2CC(=O)N(c3ccccc3)C2=O)nc1N (stereo not given)	-1%	?	0
C=CCOc1cccc(C(=O)N2CCCC(CNS(=O)(=O)c3cccs3)C2)c1 (stereo not given)	·	-13%	·
Oc1c(CN2CCc3ccccc3C2)cc(Cl)c2cccnc12	-14%	1%	19
O=C(COC(=O)CCC(=O)c1cccs1)NC(=O)c1ccc(OC(F)F)cc1	·	-2%	·
CCOC(=O)Cn1nnc(-c2ccc([N+](=O)[O-])cc2)n1	·	-10%	·
CCC(=O)OCC(=O)[C@@]1(OC(=O)CC)[C@@H](C)C[C@H]2[C@@H]3CCC4=CC(=O)C=C[C@]4(C)[C@@]3(F)[C@@H](O)C[C@@]21C	-6%	-1%	·
C/C(CCN1CCCc2nc(C)c(C)cc21)=N\O[C@@H](C)CN1CCCCc2nc(C)c(C)cc21	·	0%[13.5 µM]	·
Cc1nc(NCCc2ccccc2F)c(C#N)c(C)c1[N+](=O)[O-]	-10%	14µM*	-4[1.84 µM]
SMILES	HPGD inh	ALDH1A1 block	IMPase cell inh
O=C(Nc1cccc(F)c1)N1CCC2(CC1)CCN(C(=O)c1cccc(F)c1)CC2	-8%	-14%	·
O=c1c(CCc2ccccc2)nc2cnc(Oc3ccccc3)nc2n1C1CC1	·	11µM*	·
COc1cccc2c(SCC(=O)N/N=C/c3ccc(O)cc3O)cc(C)nc12	·	28µM*	·
COC(=O)c1ccccc1NC(=O)c1ccccc1SC	-30%	-4%	-5
CC1=C(C(=O)Nc2ccccc2)C(c2ccncc2)C(C#N)=C(SCC(=O)Nc2ccccc2)N1 (stereo not given)	-8%	?	3
O=C(COC(=O)C1(c2ccccc2F)CCCC1)N1CCN(C(=O)c2ccco2)CC1	-5%	4%	-6
Cc1nn(-c2ccccc2)c2c1C1(C(=O)N(C(C)C)c3ccccc31)C(C#N)=C(N)O2 (stereo not given)	-6%	1.1µM*	6
CC1Cc2ccccc2N1C(=S)NC(=O)c1ccc(Cl)cc1Cl (stereo not given)	·	2%	11
O=c1[nH]c(SCc2n[nH]c(=S)n2-c2ccccc2)nc2sc3c(c12)CCC3	13µM*	-8%	-10
CC(C)[C@@H](CC(=O)N[C@@H]1CCNC[C@H]1C(=O)N[C@H](CC(=O)N[C@@H](CCC(=O)O)CC(=O)O)Cc1c[nH]c2ccccc12)NC(=O)C[C@H](Cc1c[nH]c2ccccc12)NC(=O)[C@@H]1CNCC[C@H]1N	-4%	?	·
CN(C(=O)COc1ccc(S(=O)(=O)N2CCOCC2)cc1[N+](=O)[O-])C1CCS(=O)(=O)C1 (stereo not given)	·	13µM*	·
CN(C)c1ccnc(-c2cccc(NS(C)(=O)=O)c2)n1	-18%	-9%	·
Cc1ccc(NC2Sc3ccccc3NC2=O)cc1 (stereo not given)	·	25µM*	·
COc1ccc(-c2nnc(SCCOc3cccc(C)c3)n2N)cc1	-7%	3%	10
O=C(Nc1ccc(C(=O)O)cc1)Nc1cccc([N+](=O)[O-])c1	-7%	5%	·
COc1ccc2cc(C(c3nnnn3Cc3ccc(F)cc3)N3CCCCCC3)c(=O)[nH]c2c1 (stereo not given)	?	?	-13
COc1ccc(N2C(=O)CC(SCCc3nc4ccccc4[nH]3)C2=O)cc1 (stereo not given)	-6%	-11%	0
COc1ccc(CSc2nnnn2Cc2ccccc2)cc1OC	-20%	?	-1
Cc1cc(C(=O)NNC2CC(=O)N(c3ccc4ccccc4c3)C2=O)c(C)o1 (stereo not given)	·	-8%	·
Nc1nc(-c2ccccc2)c(N=Nc2ccc(Cl)cc2)s1	?	28µM*	·
CCN(CC)S(=O)(=O)c1ccc(-c2nnc(SCC(=O)Nc3ccc(OC)cc3)o2)cc1	-15%	-4%	-11
CN(C)N1C(N)=C(C#N)C(c2cccs2)C2=C1CC(C)(C)CC2=O (stereo not given)	·	10µM*	·
CCCCn1cnc2c(sc3nc4c(cc32)CSC(C)(C)C4)c1=O	-17%	1.1µM*	·
CN(C)S(=O)(=O)c1ccc(C(=O)Nc2nc(-c3cccs3)cs2)cc1	?	162%	16
CC1CCC(C(=O)O)NC1c1cccc(N2CCOCC2)c1 (stereo not given)	·	-3%[13.5 µM]	·
SMILES	HPGD inh	ALDH1A1 block	IMPase cell inh
CCC1(C)Cc2c(C#N)c(N)n(-c3ccccc3)c(=S)c2CO1 (stereo not given)	·	4%	·
COc1ccc(S(=O)(=O)N2CCCCCC2)cc1Br	·	3%	·
CCN(CC)c1ccc(/C=N/N2CCN(c3ccccn3)CC2)cc1	·	22µM*	·
Cc1cc(C)nc(SCc2ccc(C(=O)NNC(=O)Nc3cccc(Cl)c3)cc2)n1	-31%	-7%	·
CC(C)c1csc(CN2CCC(N3CCC(C(=O)NCC4CCCO4)CC3)CC2)n1 (stereo not given)	·	11%	·
CC1=CC(C)(C)n2c(O)c(N=NC(N)=S)c3cccc1c32	-6%	?	3
Cn1c(-c2ccccc2)cc(=O)c2ccccc21	25µM*	0%	1
Cc1cc2oc3c(c(=O)c2cc1C)C(c1ccc(C(C)C)cc1)N(CCCN1CCOCC1)C3=O (stereo not given)	-19%	4µM*	·
Oc1cc2c(cc1O)[C@@H]1c3ccc(O)c(O)c3OC[C@]1(O)C2	11µM*	-2%	·
CC(C)c1nc(N2CCOCC2)c(C#N)c2c1CCCC2	?	?	5
CSc1nc2ccc(NS(=O)(=O)c3ccc([N+](=O)[O-])cc3)cc2s1	·	5%	·
